Source: PubChem BioAssay
Only a selection was taken, and hits are over-represented in it overall.
mHTT CaM bind = disrupts binding of mutant huntingtin to calmodulin; P42858; AlphaScreen His-mHTT/GST-CaM binding, luminescence; inhibition, % at 15 µM; 3.6% of 190,000 active
Pf apPOL inh = Pf-apPOL DNA polymerase inhibition; 0.25% of 210,000 active; Recombinant Pf-apPOL, molecular beacon fluorescence, 1.5 h; AID 1794808; inhibition, % at 10 µM
Each line names hits and unclear results; the compound was inactive in the other large screens; ! = a repeat was not active. Cut-off read from the data, not from the text of the source: active = inhibition above about 50%; inactive = the rest.

CS(=O)(=O)Nc1ccc(Cl)c2cccnc12	mHTT CaM bind 86
Cc1ccc(-c2nc(C(=O)NC3CCN(Cc4ccccc4)CC3)cs2)n1C	mHTT CaM bind 75
COc1ccc(OCC(=O)N2CCc3cn(C)c4cccc(c34)C2)cc1	none
COc1ccc2cc(C(=O)NC(C)=O)c(=Nc3ccc(C(F)(F)F)cc3)oc2c1	Pf apPOL inh 66.4
Cc1cccc(C(=O)Nc2c3c(nn2-c2cccc(C)c2C)CSC3)c1	none
CC=C1C(OC2OC(CO)C(O)C(O)C2O)OC=C(C(=O)OC)C1CC(=O)OCCc1ccc(O)c(O)c1 (stereo unspecified)	none (no result: mHTT CaM bind)
CCOC(=O)C(C)Oc1ccc2c(c1)OC(=Cc1ccc(C(=O)OC)cc1)C2=O (stereo unspecified)	none
COc1cccc(/C=C2/SC(=Nc3ccccc3Cl)NC2=O)c1	mHTT CaM bind 52.0
CCOc1ccccc1N1CCN(S(C)(=O)=O)CC1	none
CC(C)c1ccc(C(=O)Nc2cccc(NC(=O)c3cccs3)c2)cc1	none
CNC(=O)N1CCCC(c2cccc(C(=O)N3CCN(c4ccc(F)cc4)CC3)c2)C1 (stereo unspecified)	none
O=C1Nc2ccccc2C12NN=C(c1ccccc1O)S2 (stereo unspecified)	mHTT CaM bind 100.0
O=CNC1CCCc2c1[nH]c1ccc(OCc3ccccc3)cc21 (stereo unspecified)	mHTT CaM bind 53
CC12CC3(C)CC(C)(C1)CC(NC(=O)Nc1nccs1)(C2)C3	none
CCc1ccccc1N1C(=O)CC(Sc2ccccc2C(=O)O)C1=O (stereo unspecified)	none
O=C(CC1(O)C(=O)N(Cc2ccc(Cl)cc2)c2ccccc21)c1cccnc1 (stereo unspecified)	none
N#Cc1c(N)nc(SCC(=O)c2ccc(Br)cc2)c(C#N)c1-c1ccc(O)cc1	mHTT CaM bind 78!
CC(NC(=O)C(=O)NCC1CCCO1)c1ccccc1 (stereo unspecified)	none
CC(=O)NCc1cccnc1-c1ccc(F)cc1	none
COc1ccccc1N1CCN(C(=O)c2ccncc2)CC1	none
CC1(C)C(C=C(Cl)Cl)C1C(=O)Nc1ccc(Br)cc1 (stereo unspecified)	mHTT CaM bind 53
COc1cc(C2C(C#N)=C(N)Oc3n[nH]c(-c4ccc(Cl)s4)c32)ccc1O (stereo unspecified)	mHTT CaM bind 60
O=c1[nH]c(=O)c2sc3nc(C45CC6CC(CC(C6)C4)C5)ccc3c2[nH]1	none (no result: Pf apPOL inh)
COCCn1cc2c3c(cccc31)CN(C(=O)Cc1ccc(Cl)cc1)CC2	mHTT CaM bind 81
Cc1cc(C)c(S(=O)(=O)N=C2C=CC(=O)C=C2)cc1C	none
CCNc1nccc(N2CCC(CC(=O)N3CCN(c4cccc(Cl)c4)CC3)CC2)n1	mHTT CaM bind 50.7
Cc1nc(C)c(Cc2ccccc2F)c(N2CCN(C(=O)C(C)C)CC2)n1	none
CCOc1ccccc1NC(=O)NCC(c1ccc(N(C)C)cc1)N1CCCC1 (stereo unspecified)	none
COc1ccc(OC)c(Nc2ncc3c(n2)CCN(Cc2ccc(OC)cc2OC)C3)c1	mHTT CaM bind 90.8
O=C(COc1ccccc1Br)Nc1ccc(Cl)c(C(F)(F)F)c1	Pf apPOL inh 70.6
COc1cccc(CNC(=O)CN2C(=O)C3CCCN3C(=O)c3cc(F)ccc32)c1 (stereo unspecified)	none
NC(N)=NC(N)=Nc1nccs1	none (no result: mHTT CaM bind)
COc1cc(O)c(C(CCN2CCCCC2)c2ccc(N(C)C)cc2)c(OC)c1 (stereo unspecified)	none
O=C(c1n[nH]c2ccccc12)N1CCc2nc3cc(-c4ccccc4Cl)[nH]n3c(=O)c2C1	mHTT CaM bind 89
COc1cc(/C=C2\C(=O)ON=C2C)ccc1OCc1ccccc1Cl	none
Cc1cccc(N2C(=O)NC(=O)/C(=C\c3cn(CC(=O)N4CCOCC4)c4ccccc34)C2=O)c1	none
O=C(Nc1ccc2c(c1)OCCO2)N1CCC2(CC1)Nc1cc(F)ccc1-n1cccc12	mHTT CaM bind 69
Cc1oc(C2CCN(C(=O)c3ccccc3Cl)CC2)nc1C(=O)N1CCCC1	none
O=C1OC(c2ccccc2Br)=N/C1=C\C=C\c1ccccc1	none
O=C(Nc1ccc(F)c(Cl)c1)N1CCn2cccc2C1Cc1ccccc1 (stereo unspecified)	mHTT CaM bind 100
O=c1c2ccccc2nc2c3ccccc3c(NCc3ccccn3)nn12	mHTT CaM bind 81
CCc1ccc(C(=O)N2CCCC(COc3ccc(C(=O)NC(C)C)cc3)C2)cc1 (stereo unspecified)	none
CC1C(=O)CCC2C1(C)CCC1C2(C)CCC2(C)C3CC(C)(C)CCC3(C)CCC12C (stereo unspecified)	none (no result: mHTT CaM bind)
Cc1cc(COC(=O)C2N3C(=O)[C@@H](NC(=O)COc4ccccc4)[C@H]3SC2(C)C)on1 (stereo partly specified)	none
CC(=O)N1CCc2ccccc2C1C(=O)N1CCN(c2ccc(C)cc2)CC1 (stereo unspecified)	none
CSc1cccc(NC(=O)N2CCC3(CC2)Nc2ccccc2-n2cccc23)c1	mHTT CaM bind 84
COc1ccc(C=C2Oc3c(ccc4c3CN(CCN3CCOCC3)CO4)C2=O)c(OC)c1	mHTT CaM bind 54.9
Cc1cc(O)c2c(c1)OC(=Cc1ccc(F)cc1)C2=O	none
COc1ccc(C=C2SC(=S)N(CCc3ccc(O)cc3)C2=O)c(OC)c1	mHTT CaM bind 77
O=C(c1ccc(=O)[nH]n1)N1CCN(c2ccc(-c3ccccn3)nn2)CC1	mHTT CaM bind 100
COc1ccc(/C=C2\SC(=O)N(CN3CCOCC3)C2=O)c(OC)c1	none
COc1cc(-c2[nH]nc3c2C(c2ccc(C(F)(F)F)cc2)C(C#N)=C(N)O3)cc(OC)c1OC (stereo unspecified)	mHTT CaM bind 90.0
CCN(CC)C(=O)COc1ccc(-c2nnc(NCc3ccccc3)c3ccccc23)cc1	mHTT CaM bind 99.0
Cn1ccc2c(N3CCOCC3)cc3c(c21)C1CCC3C1 (stereo unspecified)	none
COc1ccc(C(=O)C=COC(=O)c2ccc(Cl)cc2)cc1	none (no result: mHTT CaM bind)
CCn1ccc2oc(C)c(C(=O)N3CCC(C)CC3)c2c1=O	none
O=[N+]([O-])c1cccnc1N1CCOCC1	none
CCOc1ccc(C(=O)N2CCc3c(c(C(=O)NCc4cccc(C)c4)nn3C)C2)cc1	none
Cc1cccc(C(=O)Nc2cnn(C)c(=O)c2N2CCCCC2)c1	none
O=C(CCOc1ccccc1)N(CCN1CCOCC1)c1nc2c(Cl)cccc2s1	mHTT CaM bind 87
O=C1C(=O)N(CCO)C(c2ccccc2)C1=C(O)c1ccccc1 (stereo unspecified)	none
O=C(c1ccco1)N1CCc2nc3cc(-c4ccccc4Cl)[nH]n3c(=O)c2C1	none
Nc1nc2ccccc2n1CCOc1ccc(Cl)cc1Cl	mHTT CaM bind 75
C=CCOC(=O)Oc1ccc2c(=O)c(-c3ccccc3OC)coc2c1	none
CCN(CC)CCNC(=O)CN1C(=O)/C(=C/c2cccc(Cl)c2)Sc2ccccc21	none
COc1ccccc1C1CC(c2ccc(C)cc2)=NN1C(=O)CN1CCOCC1 (stereo unspecified)	none
COc1cc(OC)c(N2C(=O)NC3CC2(C)Oc2ccc(Br)cc23)cc1Cl (stereo unspecified)	none
COC(=O)c1sc(-c2cccs2)cc1NC(=O)c1ccc(C)cc1	none (no result: mHTT CaM bind)
CCCNC(=O)c1ccc2ncc3c(=O)n(-c4ccc(F)cc4)[nH]c3c2c1	none
Cc1nn(-c2ccc(C(=O)NC3CCCCC3)cc2)c2c1C(=O)CC(C)(C)C2	none
COc1cccc(CNc2cccc(Cl)c2C)c1OC	none
O=C(Nc1ccc2c(c1)CCC2)N1CCc2c(nc(-c3ccc(F)cc3)[nH]c2=O)C1	none
